Measured values taken from PubChem BioAssay (NCATS).
Several values for one entry are separate records, joined by “and”; a condition that tells them apart may be missing. Equal values may be shown once. A number with no mark means an inactive call. Results filed as inconclusive are left out. Entries that show only a call come without a potency. Activity calls are given as the source filed them. Unless noted, calls follow the shape of the dose curve; as a rule, active = well fitted curve in the direction sought with a large enough effect; inconclusive = small, poorly fitted or top-dose-only effect, or another doubt; inactive = no such curve, though single readings can be large; an effect the other way counts as inactive or inconclusive.

Key:
[1] = target: Mitogen-activated protein kinase 10 (Mus musculus) (UniProt Q61831); test: JNK3 AlphaScreen Assay (AID 530; active = well fitted curve in either direction with a large enough effect, not every such curve was filed as active;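 also: kinase came from lysate of stimulated human HepG2 cells; signal reports phosphorylation of biotinylated GST-cJun 1-79 at Ser73 with 10 µM ATP; series mostly up to about 57 µM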)
Outline: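 Phosphorylation of biotinylated GST-cJun(1-79) at Ser73 is measured by AlphaScreen proximity luminescence. Enzyme is JNK3 in HepG2 lysates activated with interleukin-1beta and tumor necrosis factor alpha; ATP is 10 uM final.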

[2] = target: Cytochrome P450 3A4 (Homo sapiens) (UniProt P08684); test: qHTS Assay for Inhibitors and Substrates of Cytochrome P450 3A4 (AID 884); also: series mostly up to about 57 µM; nearly all actives have a fitted effect of over 50% in size
Outline: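 Luminescent readout of luciferin produced by CYP3A4 (20 nM) dealkylation of Luciferin-PPXE, 25 uM (its KM). NADPH-driven reaction ran 60 min at RT after 10 min compound preincubation; data scaled to 57 uM ketoconazole as 100% inhibition.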

[3] = MultiTox-Fluor Cytotoxicity Assay - LYMP1-001 - Live Cells (AID 947)
[4] = Cell Viability - LYMP2-009 (AID 968);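 also: series mostly up to about 92 µM; cells exposed to compound for 24 h at 37 °C; nearly all actives have a fitted effect of over 55% in size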
[5] = Cell Viability - LYMP2-012 (AID 982);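 also: cellular ATP by luciferase luminescence where a drop means cytotoxicity; cells exposed to compound for one day before reading; nearly all actives have a fitted effect of over 55% in size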
[6] = target: Estrogen receptor (Homo sapiens) (UniProt P03372); test: qHTS assay for small molecule antagonists of estrogen receptor alpha signaling (AID 588513; active = well fitted curve in the direction sought with a large enough effect in the signal ratio, with a control signal flat, not every such curve was filed as active; the % refers to the signal ratio)
Outline: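 Beta-lactamase reporter, antagonist mode, HEK 293 GripTite cells; 0.5nM E2 stimulus, 18 h, 37 C; CCF4 dye 2 h RT; fluorescence. IC50 and efficacy from Hill fits, normalized to E2 and DMSO.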

[7] = target: Estrogen receptor (Homo sapiens) (UniProt P03372); test: qHTS assay for small molecule agonists of estrogen receptor alpha signaling (AID 588514; calls by dose curve; also: nearly all actives have a fitted effect of over 70% in size; also: potency is read from the fitted curve at half-maximal effect)
Outline: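 EC50 and efficacy came from Hill fits of beta-lactamase reporter signal (CCF4 dye, 2 h at room temperature) scaled between DMSO and 20 nM 17-beta-estradiol. Agonist mode: HEK293 ER-alpha-UAS-bla cells in charcoal/dextran-stripped serum medium, 18 h compound exposure at 37 C.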

[8] = target: Glucocorticoid receptor (Homo sapiens) (UniProt P04150); test: qHTS assay for small molecule antagonists of glucocorticoid receptor signaling (AID 588533; active = well fitted inhibition curve with a large enough effect in the signal ratio, with a control signal flat, not every such curve was filed as active; the % refers to the signal ratio;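 also: cells stimulated with 2 nM dexamethasone as agonist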)
Outline: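 Antagonist-mode qHTS: compound titrations added to GRE-bla HeLa cells, then dexamethasone 2 nM final; 18 h, 37 C. CCF4 FRET fluorescence normalized to dexamethasone and DMSO; IC50 from Hill fit.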

[9] = target: Peroxisome proliferator-activated receptor delta (Homo sapiens) (UniProt Q03181); test: qHTS assay for small molecule agonists of peroxisome proliferator-activated receptor delta signaling (AID 588534; calls by dose curve)
Outline: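 Agonist-mode beta-lactamase reporter readout (CCF4 dye, 2 h at RT) after 18 h at 37 °C exposure to a titration; Hill-equation fitting gave EC50 and maximal response.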

[10] = target: Vitamin D3 receptor (Homo sapiens) (UniProt P11473); test: qHTS assay for small molecule antagonists of vitamin D receptor signaling (AID 588541; calls by dose curve;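 also: receptor activated by calcitriol during compound treatment; series mostly up to about 77 µM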)
Outline: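 VDR-UAS-bla HEK293T cells (2000/well, 2% charcoal-stripped FBS) were treated with titrated compounds plus 1-alpha,25-dihydroxyvitamin D3 (50 nM or 3 nM final) for 16 h at 37 C. CCF4 beta-lactamase fluorescence was read; Hill fits gave IC50.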

[11] = target: Vitamin D3 receptor (Homo sapiens) (UniProt P11473); test: qHTS assay for small molecule agonists of vitamin D receptor signaling (AID 588543; calls by dose curve)
Outline: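 β-lactamase reporter, VDR-UAS-bla HEK293T, agonist mode. Cells plated 5 h at 37 °C, compound titration 16 h at 37 °C, CCF4 dye 2 h RT, ratio 460/530 nm. Hill fit → EC50, efficacy vs 50 nM 1α,25-(OH)2D3.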

[12] = target: Voltage-gated inwardly rectifying potassium channel KCNH2 (Homo sapiens) (UniProt Q12809); test: qHTS Assay for Small Molecule Inhibitors of the Human hERG Channel Activity (AID 588834);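 also: top concentration of the series differs between compounds; lower thallium flux fluorescence means stronger hERG block; nearly all actives have a fitted effect of over 50% in size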
Outline: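 Thallium-flux (FluxOR) read-out on FDSS: fluorescence read 10 s before and 2 min after stimulation buffer. hERG-BacMam-transduced U2OS cells, compound exposure about 10 min. AC50 by standard Hill equation.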

[13] = qHTS assay for small molecule disruptors of the mitochondrial membrane potential - 1 hr assay (AID 651754; calls by dose curve; also: nearly all actives have a fitted effect of over 35% in size)
Outline: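 Mitochondrial potential in living HepG2 cells after 1 hr compound treatment at 37C was read with Mito-MPS dye added for a further 30 min. Red aggregate and green monomer fluorescence were measured; loss of potential leaves dye as cytoplasmic monomers.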

[14] = qHTS assay for environmental chemicals that activate the Aryl hydrocarbon Receptor (AhR) signaling pathway (AID 651777); conditions: 1A2-DRE human hepatoma cells, luciferase, 24 h; activation: active compounds read high; also: nearly all actives have a fitted effect of over 15% in size
Outline: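 Luminescence read-out: One-Glo added for 30 min at RT after 24 hr compound treatment (37 C, 5% CO2) of human hepatoma cells expressing a DRE/CYP1A2 promoter–luciferase reporter; increased signal indicates AhR activation.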

[15] = target: Nuclear receptor ROR-gamma (Homo sapiens) (UniProt P51449); test: qHTS assay for small molecule antagonists of the retinoid-related orphan receptor gamma (ROR-gamma) signaling pathway (AID 651802);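 also: CHO cells with doxycycline-induced ROR-gamma expression; luciferase reporter luminescence driven by ROR response element; series mostly up to about 92 µM; nearly all actives have a fitted effect of over 60% in size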
Outline: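 Luminescence (One-Glo, 30 min RT) measured 16 h after compound addition and doxycycline induction at 37C. Reporter: RORE-luciferase under TET-inducible ROR-gamma in CHO cells.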

[16] = qHTS assay for small molecule antagonists of the retinoid-related orphan receptor gamma (ROR-gamma) signaling pathway - cell viability counter screen (AID 720652; active = well fitted curve in the direction sought with a large enough effect in the repeat runs; an effect the other way counts as inactive or inconclusive;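 also: CHO reporter cells with doxycycline-induced ROR-gamma expression; series mostly up to about 92 µM; compound exposure lasted 16 hr before ATP read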)
Outline: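 Cytotoxicity counter screen: intracellular ATP (CellTiter-Glo luminescence) measured in the doxycycline-induced CHO RORE-luciferase reporter line after 16 hr compound exposure at 37 C, 5% CO2.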

[17] = target: Nuclear receptor subfamily 1 group I member 2 (Rattus norvegicus) (UniProt Q9R1A7); test: qHTS assay for small molecule activators of the rat pregnane X receptor (rPXR) signaling pathway (AID 651751; call rule not given here); conditions: rPXR reporter cells, luciferase (One-Glo), 24 h
[18] = qHTS assay for small molecule activators of the human pregnane X receptor (PXR) signaling pathway (AID 720659; call rule not given here)
[19] = MultiTox-Fluor Cytotoxicity Assay - LYMP1-002 - Dead Cells (AID 960); also: nearly all actives have a fitted effect of over 60% in size
Outline: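 Dead-cell fluorescence (Ex/Em 485/520) after 16 h compound exposure at 37 C of LYMP1-002 lymphoblastoid cells in complete medium; AC50 by Hill equation, with data scaled between DMSO and 15 uM tetraoctylammonium bromide.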

[20] = qHTS assay for small molecule activators of the p53 signaling pathway (AID 651743; active = well fitted activation curve with a large enough effect in the signal ratio, not every such curve was filed as active; the % refers to the signal ratio; also: series mostly up to about 92 µM); conditions: HCT-116 p53RE-bla, beta-lactamase FRET ratio, 16 h; activation: active compounds read high
Outline: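 Agonist-mode quantitative HTS in HCT-116 cells carrying a p53-response-element beta-lactamase reporter; 16 h compound treatment at 37 C, then FRET substrate loading for 2 h at room temperature and fluorescence read.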

Vitamin D3 receptor (Homo sapiens), sequence (P11473 whole entry, looked up): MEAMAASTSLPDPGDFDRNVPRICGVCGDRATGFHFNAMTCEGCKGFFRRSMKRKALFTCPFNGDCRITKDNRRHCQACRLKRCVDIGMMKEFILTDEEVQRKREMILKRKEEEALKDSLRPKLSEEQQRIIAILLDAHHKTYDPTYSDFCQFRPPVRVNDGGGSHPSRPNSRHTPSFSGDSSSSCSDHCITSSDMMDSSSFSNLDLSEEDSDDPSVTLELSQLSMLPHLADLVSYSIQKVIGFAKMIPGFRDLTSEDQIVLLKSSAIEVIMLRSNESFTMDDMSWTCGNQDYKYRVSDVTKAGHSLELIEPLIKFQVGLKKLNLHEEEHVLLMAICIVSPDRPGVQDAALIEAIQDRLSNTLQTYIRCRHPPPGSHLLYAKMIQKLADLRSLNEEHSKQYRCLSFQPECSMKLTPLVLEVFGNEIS
Peroxisome proliferator-activated receptor delta (Homo sapiens), sequence (Q03181 whole entry, looked up): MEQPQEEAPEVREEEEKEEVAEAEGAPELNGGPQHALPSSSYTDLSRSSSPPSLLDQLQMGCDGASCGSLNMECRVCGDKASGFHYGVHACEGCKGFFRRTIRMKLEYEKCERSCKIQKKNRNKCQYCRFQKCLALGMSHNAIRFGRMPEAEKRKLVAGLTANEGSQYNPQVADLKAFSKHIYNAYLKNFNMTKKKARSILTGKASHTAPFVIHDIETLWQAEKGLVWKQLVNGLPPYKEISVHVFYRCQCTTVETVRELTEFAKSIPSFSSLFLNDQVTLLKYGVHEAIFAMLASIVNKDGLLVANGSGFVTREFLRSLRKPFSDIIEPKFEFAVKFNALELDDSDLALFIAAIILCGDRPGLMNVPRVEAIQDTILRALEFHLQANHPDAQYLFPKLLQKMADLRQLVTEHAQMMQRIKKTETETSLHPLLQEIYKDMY
Nuclear receptor subfamily 1 group I member 2 (Rattus norvegicus), sequence (Q9R1A7 whole entry, looked up): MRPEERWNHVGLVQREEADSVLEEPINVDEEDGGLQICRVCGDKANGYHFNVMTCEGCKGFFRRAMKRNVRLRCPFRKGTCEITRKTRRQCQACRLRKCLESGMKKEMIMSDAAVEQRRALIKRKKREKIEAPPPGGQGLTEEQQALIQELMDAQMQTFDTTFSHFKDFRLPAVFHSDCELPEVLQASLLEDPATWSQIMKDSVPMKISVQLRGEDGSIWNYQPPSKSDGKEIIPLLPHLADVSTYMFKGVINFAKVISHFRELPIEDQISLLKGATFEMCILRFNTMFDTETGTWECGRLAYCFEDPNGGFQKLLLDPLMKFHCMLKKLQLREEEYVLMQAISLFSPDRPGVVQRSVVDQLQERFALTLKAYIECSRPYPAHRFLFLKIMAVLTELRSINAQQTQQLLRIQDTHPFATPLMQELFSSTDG
Estrogen receptor (Homo sapiens), sequence (P03372 whole entry, looked up): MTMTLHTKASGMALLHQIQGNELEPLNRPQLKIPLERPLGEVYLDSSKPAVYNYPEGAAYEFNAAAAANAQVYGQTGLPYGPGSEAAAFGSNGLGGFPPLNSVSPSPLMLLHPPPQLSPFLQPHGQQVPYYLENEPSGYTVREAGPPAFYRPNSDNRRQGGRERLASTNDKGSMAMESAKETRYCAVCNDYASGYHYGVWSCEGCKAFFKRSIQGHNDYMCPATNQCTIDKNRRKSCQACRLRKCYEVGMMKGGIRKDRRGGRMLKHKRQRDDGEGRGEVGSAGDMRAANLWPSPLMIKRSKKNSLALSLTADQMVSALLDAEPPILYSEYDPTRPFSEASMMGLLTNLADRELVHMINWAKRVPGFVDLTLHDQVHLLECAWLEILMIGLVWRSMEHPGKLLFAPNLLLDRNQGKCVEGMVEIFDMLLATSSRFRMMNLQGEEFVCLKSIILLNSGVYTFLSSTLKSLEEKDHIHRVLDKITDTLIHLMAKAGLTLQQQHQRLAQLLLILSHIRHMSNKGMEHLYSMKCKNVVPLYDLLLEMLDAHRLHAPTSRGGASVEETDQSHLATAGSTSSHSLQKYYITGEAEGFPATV
Voltage-gated inwardly rectifying potassium channel KCNH2 (Homo sapiens), sequence (Q12809 whole entry, looked up): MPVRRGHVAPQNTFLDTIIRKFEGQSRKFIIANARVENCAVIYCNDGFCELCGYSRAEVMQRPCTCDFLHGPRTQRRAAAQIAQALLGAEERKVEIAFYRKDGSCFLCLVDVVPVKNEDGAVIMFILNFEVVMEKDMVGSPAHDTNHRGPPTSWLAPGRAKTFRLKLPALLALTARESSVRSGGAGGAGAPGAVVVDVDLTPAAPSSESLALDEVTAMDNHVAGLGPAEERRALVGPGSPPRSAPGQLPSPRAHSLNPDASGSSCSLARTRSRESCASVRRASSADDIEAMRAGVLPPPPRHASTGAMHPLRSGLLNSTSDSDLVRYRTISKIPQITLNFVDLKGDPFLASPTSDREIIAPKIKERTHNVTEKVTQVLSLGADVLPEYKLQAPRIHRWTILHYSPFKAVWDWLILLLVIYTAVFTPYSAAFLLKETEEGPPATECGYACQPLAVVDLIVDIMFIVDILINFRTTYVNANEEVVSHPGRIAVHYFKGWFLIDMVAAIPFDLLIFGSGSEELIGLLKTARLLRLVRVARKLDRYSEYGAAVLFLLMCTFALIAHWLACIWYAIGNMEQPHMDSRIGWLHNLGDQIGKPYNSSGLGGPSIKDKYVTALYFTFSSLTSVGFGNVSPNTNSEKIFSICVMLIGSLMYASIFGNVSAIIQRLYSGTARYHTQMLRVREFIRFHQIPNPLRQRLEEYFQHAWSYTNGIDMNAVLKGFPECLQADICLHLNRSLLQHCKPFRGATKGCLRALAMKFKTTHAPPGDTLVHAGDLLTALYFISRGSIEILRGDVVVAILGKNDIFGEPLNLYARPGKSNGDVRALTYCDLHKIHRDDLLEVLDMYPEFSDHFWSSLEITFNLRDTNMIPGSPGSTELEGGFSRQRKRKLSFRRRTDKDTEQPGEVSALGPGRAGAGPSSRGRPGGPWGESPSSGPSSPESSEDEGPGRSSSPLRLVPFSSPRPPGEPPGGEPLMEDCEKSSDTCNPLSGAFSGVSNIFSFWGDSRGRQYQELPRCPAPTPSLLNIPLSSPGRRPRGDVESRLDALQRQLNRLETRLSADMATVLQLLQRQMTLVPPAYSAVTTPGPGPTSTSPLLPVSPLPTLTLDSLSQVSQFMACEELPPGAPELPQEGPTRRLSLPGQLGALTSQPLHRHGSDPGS
Cytochrome P450 3A4 (Homo sapiens), sequence (P08684 whole entry, looked up): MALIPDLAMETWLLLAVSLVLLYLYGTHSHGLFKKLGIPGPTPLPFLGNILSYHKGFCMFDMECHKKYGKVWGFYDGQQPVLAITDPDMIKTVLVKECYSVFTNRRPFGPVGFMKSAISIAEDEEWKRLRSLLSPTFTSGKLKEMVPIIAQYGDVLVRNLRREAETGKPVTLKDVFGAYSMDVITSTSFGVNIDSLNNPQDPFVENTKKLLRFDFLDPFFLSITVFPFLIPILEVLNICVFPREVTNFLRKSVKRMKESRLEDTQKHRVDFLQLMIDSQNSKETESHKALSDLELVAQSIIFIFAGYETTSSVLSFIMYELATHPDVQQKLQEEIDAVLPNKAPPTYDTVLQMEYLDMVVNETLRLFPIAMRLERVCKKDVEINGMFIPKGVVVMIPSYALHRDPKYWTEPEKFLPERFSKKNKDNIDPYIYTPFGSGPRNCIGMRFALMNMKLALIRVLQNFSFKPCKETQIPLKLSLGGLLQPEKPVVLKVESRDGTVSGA
Glucocorticoid receptor (Homo sapiens), sequence (P04150 whole entry, looked up): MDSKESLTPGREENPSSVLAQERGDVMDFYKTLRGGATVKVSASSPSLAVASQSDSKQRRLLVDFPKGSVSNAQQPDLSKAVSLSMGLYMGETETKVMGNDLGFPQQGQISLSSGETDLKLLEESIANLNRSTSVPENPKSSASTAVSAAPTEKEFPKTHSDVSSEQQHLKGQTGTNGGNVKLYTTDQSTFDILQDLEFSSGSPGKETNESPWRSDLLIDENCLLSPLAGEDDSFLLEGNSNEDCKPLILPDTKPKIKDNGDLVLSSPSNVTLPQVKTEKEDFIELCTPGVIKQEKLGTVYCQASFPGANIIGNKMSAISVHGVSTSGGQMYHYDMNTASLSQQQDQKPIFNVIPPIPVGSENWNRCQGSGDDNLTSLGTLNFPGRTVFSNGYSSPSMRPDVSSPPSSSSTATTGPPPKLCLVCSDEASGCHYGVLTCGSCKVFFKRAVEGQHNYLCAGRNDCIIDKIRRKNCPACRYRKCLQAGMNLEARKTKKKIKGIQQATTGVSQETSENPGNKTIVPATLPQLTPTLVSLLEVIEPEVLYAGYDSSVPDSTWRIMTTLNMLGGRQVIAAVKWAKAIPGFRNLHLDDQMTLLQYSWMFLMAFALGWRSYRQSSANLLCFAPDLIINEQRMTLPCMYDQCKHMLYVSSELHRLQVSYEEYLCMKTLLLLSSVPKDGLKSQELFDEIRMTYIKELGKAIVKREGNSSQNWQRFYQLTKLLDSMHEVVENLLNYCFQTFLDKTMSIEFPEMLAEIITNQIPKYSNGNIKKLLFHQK
Nuclear receptor ROR-gamma (Homo sapiens), sequence (P51449 whole entry, looked up): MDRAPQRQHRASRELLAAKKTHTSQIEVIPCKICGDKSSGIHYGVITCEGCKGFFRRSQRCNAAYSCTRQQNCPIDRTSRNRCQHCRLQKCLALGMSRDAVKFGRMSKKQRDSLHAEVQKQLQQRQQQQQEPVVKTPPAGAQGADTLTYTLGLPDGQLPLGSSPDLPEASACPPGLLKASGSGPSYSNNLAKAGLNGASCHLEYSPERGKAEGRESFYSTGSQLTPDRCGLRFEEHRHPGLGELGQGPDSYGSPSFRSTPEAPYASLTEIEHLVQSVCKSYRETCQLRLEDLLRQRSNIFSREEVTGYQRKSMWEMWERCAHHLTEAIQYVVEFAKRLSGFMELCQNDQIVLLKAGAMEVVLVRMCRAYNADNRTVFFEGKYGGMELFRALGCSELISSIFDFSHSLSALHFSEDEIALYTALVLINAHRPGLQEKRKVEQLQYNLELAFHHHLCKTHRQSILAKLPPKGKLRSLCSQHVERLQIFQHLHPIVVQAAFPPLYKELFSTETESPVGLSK

Row | SMILES | outcome [1] | Potency [2] | Potency [3] | Potency [4] | Potency [5] | Potency [6] | Potency [7] | Potency [8] | outcome [9] | outcome [10] | outcome [11] | Potency [12] | Potency [13] | activation [14] | Potency [15] | Potency [16] | max response [17] | outcome [18] | Potency [19] | activation [20]
1 | C[N+](C)(C)Cc1ccccc1 | inactive | inactive | inactive | inactive | inactive | inactive | inactive | inactive | inactive | inactive | inactive | inactive | inactive | -0.332% and -0.436% | inactive | inactive | -3.63% and -0.669% | inactive |  | 
2 | CN(C)[C@@H]1C(=O)C(C(N)=O)=C(O)[C@]2(O)C(=O)C3=C(O)c4c(O)cccc4[C@@](C)(O)[C@H]3[C@H](O)[C@@H]12 | inactive |  |  |  |  |  |  |  |  |  |  |  |  |  |  |  |  |  |  | 
3 | C=CC(C)=O |  | inactive | inactive | inactive | inactive | inactive | inactive | inactive | inactive |  |  | inactive | inactive | 1.86% | inactive | inactive | 1.84% | inactive | inactive | -2.21%
4 | Cc1cccc(C#N)c1 | inactive |  | inactive | inactive | inactive | inactive | inactive | inactive | inactive | inactive | inactive | inactive | inactive | 2.06% | inactive | inactive | -0.906% | inactive | inactive | -3.72%
5 | CCCCOCCOP(=O)(OCCOCCCC)OCCOCCCC | inactive |  | inactive | inactive | inactive | inactive | inactive | inactive | inactive | inactive | inactive |  | inactive |  |  | inactive |  |  | inactive | -1.25% and 0.739%
6 | Clc1nc(Cl)nc(Cl)n1 | inactive | inactive | inactive | inactive | inactive | inactive | inactive | inactive | inactive | inactive | inactive | inactive | inactive | 1.36% and 0.55% | inactive | inactive | -1.06% and -1.98% |  | inactive | -4.73% and -1.27%
7 | CC(=O)[O-].CC(=O)[O-].O.O.O.[Pb+2] | inactive | inactive | inactive | inactive | inactive |  |  |  |  |  |  | inactive | inactive | 1.24% and 0.452% |  | inactive |  |  | inactive | 
8 | CC(C)(C)C(=O)C(Oc1ccc(Cl)cc1)n1cncn1 (stereo not given) |  |  |  |  |  |  | 39.8 µM (active) |  | inactive | inactive | inactive |  |  | 6% |  |  |  |  |  | -0.546% and 1.4%
9 | CCCCCCCCCCCC(=O)O |  |  |  |  |  |  |  |  | inactive |  |  |  |  |  |  |  |  |  |  | 
10 | CCCC(=O)Cl | inactive | inactive | inactive | inactive | inactive | inactive | inactive | inactive | inactive | inactive | inactive | inactive | inactive | -2.02% | inactive | inactive | -1.41% | inactive | inactive | -0.024%
11 | Nc1ccc(Br)cc1 | inactive |  | inactive | inactive | inactive | inactive | inactive | inactive | inactive |  |  | inactive | inactive | 0.717% | inactive | inactive | -3.71% | inactive | inactive | -1.91%
12 | CCCSC(=O)Cl | inactive | inactive | inactive | inactive | inactive | inactive | inactive | inactive | inactive | inactive | inactive | inactive | inactive | -0.385% | inactive | inactive | -3.99% | inactive | inactive | -3.85%
13 | C=C(C)C#N | inactive | inactive | inactive |  | inactive | inactive | 35.5 µM (active) |  | inactive | inactive | inactive | inactive |  | -0.895% and 0.596% | inactive | inactive | 2.68% and -1.1% | inactive | inactive | -0.28% and -1.48%
14 | O=C(Cl)C(Cl)(Cl)Cl | inactive |  | inactive | inactive | inactive | inactive | inactive | inactive | inactive | inactive | inactive | inactive | inactive | 0.0046% | inactive | inactive | -0.469% | inactive | inactive | -0.85%
15 | Cc1ccc([N+](=O)[O-])cc1C |  | inactive | inactive | inactive | inactive | inactive | inactive |  | inactive | inactive | inactive | inactive | inactive | -0.487% and 1.08% | inactive | inactive | 1.14% and -0.13% | inactive | inactive | 
